# Results taken from PubChem BioAssay (Tox21).
# Results filed as inconclusive are left out. Where a call stands in place of a potency, no number is given. Calls of active or inactive are those of the source. Unless noted, calls follow the shape of the dose curve; as a rule, active = well fitted curve in the direction sought with a large enough effect in the repeat runs; inconclusive = weak or mixed curves; inactive = no such curve, though single readings can be large; an effect the other way counts as inactive or inconclusive.
# Columns and labels:
# [1] = target: Estrogen receptor beta (Homo sapiens) (UniProt Q92731); assay: qHTS assay to identify small molecule agonists of the estrogen receptor beta (ER-beta) signaling pathway (AID 1259377; active = well fitted activation curve with a large enough effect in the signal ratio in the repeat runs, not every such curve was filed as active; the % refers to the signal ratio)
# Method in brief: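 Screening used GripTite ER-beta-UAS-bla cells held in 2% charcoal-stripped FBS medium. After overnight (16 hr) compound incubation at 37C, beta-lactamase activity was detected with a FRET substrate by fluorescence.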
# [2] = qHTS assay to identify small molecule agonists of the androgen receptor (AR) signaling pathway in the presence of an antagonist - cell viability counter screen (AID 1259379); also: nearly all actives have a fitted effect of over 25% in size; also: potency is read from the fitted curve at half-maximal effect
# Method in brief: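 In MDA-kb2 cells (human breast carcinoma, MMTV-luciferase), compounds at 15 concentrations plus 3.0uM nilutamide; 16 hr, 37C, 0% CO2; CellTiter-Fluor fluorescence read for viability.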
# [3] = qHTS assay to identify small molecule agonists of the estrogen receptor beta (ER-beta) signaling pathway - cell viability counter screen (AID 1259380); also: nearly all actives have a fitted effect of over 30% in size; also: potency is read from the fitted curve at half-maximal effect
# Method in brief: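 Viability of ER-beta-UAS-bla HEK293T cells was determined by CellTiter-Glo luminescence following 16 hr treatment with test compounds at 37C.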
# [4] = qHTS assay to identify small molecule antagonists of the estrogen receptor beta (ER-beta) signaling pathway - cell viability counter screen (AID 1259382); also: nearly all actives have a fitted effect of over 55% in size; also: potency is read from the fitted curve at half-maximal effect
# Method in brief: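 Tox21 10K library tested in qHTS format on ER-beta-bla HEK293T cells stimulated with 1nM E2; 16 hr treatment at 37C. Same-well CellTiter-Glo luminescence served as the cell viability measure.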
# [5] = target: Estrogen receptor (Homo sapiens) (UniProt P03372); assay: qHTS assay to identify small molecule agonists of the estrogen receptor alpha (ER-alpha) signaling pathway in the presence of an antagonist (AID 1259383; calls by dose curve; also: top concentration of the series differs between compounds; nearly all actives have a fitted effect of over 15% in size)
# Method in brief: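 In VM7Luc4E2 cells, 4,000 per well, compounds at 15 concentrations were co-incubated 22hr at 37C with 10.0nM final ICI-182,780. Luminescence from the stably transfected 4×ERE-luciferase reporter was recorded 30min after ONE-Glo addition.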
# [6] = target: Thyrotropin receptor (Homo sapiens) (UniProt P16473); assay: qHTS assay to identify small molecule antagonists of the thyroid stimulating hormone receptor (TSHR) signaling pathway (AID 1259385; calls by dose curve; also: nearly all actives have a fitted effect of over 20% in size)
# Method in brief: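 TSHR-HEK293 cells were plated and held 18 h at 37C/5% CO2, then given compound plus Ro20-1724 and stimulated with TSH at 1.5 ng/mL final. After 30 min at room temperature, cAMP was detected with cAMP-d2/anti-cAMP-cryptate (1 h) by fluorescence.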
# [7] = qHTS assay to identify small molecule antagonists of the progesterone receptor (PR) signaling pathway - cell viability counter screen (AID 1346798); also: nearly all actives have a fitted effect of over 50% in size; also: potency is read from the fitted curve at half-maximal effect
# Method in brief: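 Measures cytotoxicity in parallel with the PR antagonist reporter read: HEK293T PR-UAS-bla cells get compound and R5020 for 16 hr, and remaining viable cells are quantified by CellTiter-Glo luminescence.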
# [8] = qHTS assay to identify small molecule antagonists of the TGF-beta/Smad signaling pathway - cell viability counter screen (AID 1346824); also: nearly all actives have a fitted effect of over 50% in size; also: potency is read from the fitted curve at half-maximal effect
# Method in brief: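 SBE-bla HEK 293T cells were plated overnight at 37 C, then given compounds in DMSO plus TGF-beta1 (added as 0.25 ng/mL solution) for 5 hr. After the bla read, CellTiter-Glo was added to the same wells and luminescence read after 30 min at room temperature.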
# [9] = qHTS assay to identify small molecule agonists of the TGF-beta/Smad signaling pathway - cell viability counter screen (AID 1346829); also: nearly all actives have a fitted effect of over 45% in size; also: potency is read from the fitted curve at half-maximal effect
# Method in brief: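 Tox21 qHTS format: SBE-bla HEK 293T cells treated with DMSO-dissolved compounds for 5 hr; CellTiter-Glo luminescence after 30 min at room temperature.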
# [10] = qHTS assay to identify small molecule agonists of the TGF-beta/Smad signaling pathway (AID 1346859; active = well fitted activation curve with a large enough effect in the signal ratio in the repeat runs, not every such curve was filed as active; the % refers to the signal ratio; also: series mostly up to about 77 µM)
# Method in brief: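 Beta-lactamase reporter activity downstream of Smad binding elements was measured in stably transfected HEK 293T cells; compounds were incubated for 5 hr, substrate for 2 hr at room temperature.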
# [11] = Human pregnane X receptor (PXR) small molecule agonists, qHTS cell viability counter screen (AID 1346977); also: nearly all actives have a fitted effect of over 50% in size; also: potency is read from the fitted curve at half-maximal effect
# Method in brief: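 After a 5hr pre-incubation, PXR-Luc HepG2 cells received compounds plus positive control in DMSO and were kept 24hr at 37C. Cell viability was quantified by fluorescence from CellTiter-Fluor added for the final hour.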
# [12] = target: Androgen receptor (Homo sapiens) (UniProt P10275); assay: qHTS assay to identify small molecule agonists of the androgen receptor (AR) signaling pathway in the presence of an antagonist (AID 1259381; calls by dose curve; also: nearly all actives have a fitted effect of over 15% in size)
# Method in brief: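 Here, 15-concentration compound series were pin-transferred onto MDA-kb2 MMTV-luciferase cells already dosed with nilutamide (3.0uM final). After 16hr at 37C, ONE-Glo was added and luminescence read 30min later at room temperature.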
# [13] = qHTS assay to identify small molecule agonists or antagonists of the thyroid stimulating hormone receptor (TSHR) signaling pathway - wild type cell line counter screen (AID 1259384; calls by dose curve)
# Method in brief: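 Wild-type HEK293 cells were plated 18 h at 37 C/5% CO2, pin-dosed with compound plus Ro20-1724 medium, held 30 min at room temperature, then given cAMP-d2 and anti-cAMP-cryptate; fluorescence was read after 1 h. Fifteen concentrations, triplicate.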
# [14] = qHTS assay to identify small molecule agonists of the estrogen receptor alpha (ER-alpha) signaling pathway in the presence of an antagonist - cell viability counter screen (AID 1259386);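 also: cells exposed to compounds for 22 h at 37 °C before the viability read; nearly all actives have a fitted effect of over 30% in size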; also: potency is read from the fitted curve at half-maximal effect
# Method in brief: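 Fluorescent CellTiter-Fluor viability signal from VM7Luc4E2 cells, with the reagent added during the final hour of a 22hr compound exposure at 37C in the presence of 10.0nM ICI-182,780.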
# [15] = target: Progesterone receptor (Homo sapiens) (UniProt P06401); assay: qHTS assay to identify small molecule agonists of the progesterone receptor (PR) signaling pathway (AID 1346784; calls by dose curve; also: nearly all actives have a fitted effect of over 30% in size)
# Method in brief: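 Seed PR-UAS-bla HEK 293T cells (2% charcoal-stripped FBS), incubate 6 hr at 37C; add compounds in DMSO, 16 hr at 37C; add LiveBLAzer B/G substrate, 2 hr RT; read fluorescence intensity.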
# [16] = target: Progesterone receptor (Homo sapiens) (UniProt P06401); assay: qHTS assay to identify small molecule antagonists of the progesterone receptor (PR) signaling pathway (AID 1346795; active = well fitted inhibition curve with a large enough effect in the signal ratio in the repeat runs, not every such curve was filed as active; the % refers to the signal ratio; also: potency is read from the fitted curve at half-maximal effect)
# Method in brief: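 Screening used a GripTite HEK293T line with PR-responsive UAS-beta-lactamase. Cells were challenged with compound in the presence of 1 nM R5020 final for 16 hr at 37C; B/G FRET substrate, 2 hr room temperature, fluorescence.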
# [17] = qHTS assay to identify small molecule agonists of the progesterone receptor (PR) signaling pathway - cell viability counter screen (AID 1346799; calls by dose curve; also: nearly all actives have a fitted effect of over 45% in size; also: potency is read from the fitted curve at half-maximal effect)
# Method in brief: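 Using the same plates as the PR reporter screen, HEK293T PR-UAS-bla cells received compounds for 16 hr at 37C and were then lysed with CellTiter-Glo; luminescence was read 30 min later at room temperature.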
# [18] = target: Thyrotropin-releasing hormone receptor (Homo sapiens) (UniProt P34981); assay: qHTS assay to identify small molecule antagonists of the thyrotropin-releasing hormone receptor (TRHR) signaling pathway (AID 1346877; active = well fitted inhibition curve with a large enough effect in the repeat runs, not every such curve was filed as active; also: series mostly up to about 51 µM)
# Method in brief: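 In this cell-based calcium flux format, HEK293 cells expressing TRHR received test compound for 5 min before the agonist TRH (1 nM final). Dye loading lasted 2 h at 37 °C.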
# [19] = target: Thyrotropin-releasing hormone receptor (Homo sapiens) (UniProt P34981); assay: qHTS assay to identify small molecule agonists of the thyrotropin-releasing hormone receptor (TRHR) signaling pathway (AID 1346891; calls by dose curve; also: series mostly up to about 58 µM)
# Method in brief: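 Overnight-plated (18 h, 37 °C, 5% CO2) TRHR-Hek293 cells; 2 h calcium dye at 37 °C; compound in DMSO; 3-min kinetic fluorescence read.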
# [20] = target: Estrogen receptor beta (Homo sapiens) (UniProt Q92731); assay: qHTS assay to identify small molecule antagonists of the estrogen receptor beta (ER-beta) signaling pathway (AID 1259378; active = well fitted inhibition curve with a large enough effect in the signal ratio in the repeat runs, not every such curve was filed as active; the % refers to the signal ratio)
# Method in brief: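 ER-beta-UAS-bla HEK293T (GripTite) cells in 2% charcoal-stripped FBS medium were preincubated 6 hr at 37C, dosed with compound, then stimulated with 1 nM E2 (final) for 16 hr; beta-lactamase reporter read by B/G FRET fluorescence after 2 hr substrate loading.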
# Thyrotropin-releasing hormone receptor (Homo sapiens), sequence (P34981 whole entry, looked up): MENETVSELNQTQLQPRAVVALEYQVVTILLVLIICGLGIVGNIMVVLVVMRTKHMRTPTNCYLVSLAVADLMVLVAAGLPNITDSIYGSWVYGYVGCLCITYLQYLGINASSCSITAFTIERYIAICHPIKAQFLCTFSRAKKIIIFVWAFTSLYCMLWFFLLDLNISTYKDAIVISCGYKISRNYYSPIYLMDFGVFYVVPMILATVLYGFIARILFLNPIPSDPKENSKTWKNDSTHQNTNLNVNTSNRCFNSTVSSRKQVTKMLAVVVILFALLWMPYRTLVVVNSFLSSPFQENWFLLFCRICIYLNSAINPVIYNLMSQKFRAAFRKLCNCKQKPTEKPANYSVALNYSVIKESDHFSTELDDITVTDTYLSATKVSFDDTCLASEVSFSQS
# Androgen receptor (Homo sapiens), sequence (P10275 whole entry, looked up): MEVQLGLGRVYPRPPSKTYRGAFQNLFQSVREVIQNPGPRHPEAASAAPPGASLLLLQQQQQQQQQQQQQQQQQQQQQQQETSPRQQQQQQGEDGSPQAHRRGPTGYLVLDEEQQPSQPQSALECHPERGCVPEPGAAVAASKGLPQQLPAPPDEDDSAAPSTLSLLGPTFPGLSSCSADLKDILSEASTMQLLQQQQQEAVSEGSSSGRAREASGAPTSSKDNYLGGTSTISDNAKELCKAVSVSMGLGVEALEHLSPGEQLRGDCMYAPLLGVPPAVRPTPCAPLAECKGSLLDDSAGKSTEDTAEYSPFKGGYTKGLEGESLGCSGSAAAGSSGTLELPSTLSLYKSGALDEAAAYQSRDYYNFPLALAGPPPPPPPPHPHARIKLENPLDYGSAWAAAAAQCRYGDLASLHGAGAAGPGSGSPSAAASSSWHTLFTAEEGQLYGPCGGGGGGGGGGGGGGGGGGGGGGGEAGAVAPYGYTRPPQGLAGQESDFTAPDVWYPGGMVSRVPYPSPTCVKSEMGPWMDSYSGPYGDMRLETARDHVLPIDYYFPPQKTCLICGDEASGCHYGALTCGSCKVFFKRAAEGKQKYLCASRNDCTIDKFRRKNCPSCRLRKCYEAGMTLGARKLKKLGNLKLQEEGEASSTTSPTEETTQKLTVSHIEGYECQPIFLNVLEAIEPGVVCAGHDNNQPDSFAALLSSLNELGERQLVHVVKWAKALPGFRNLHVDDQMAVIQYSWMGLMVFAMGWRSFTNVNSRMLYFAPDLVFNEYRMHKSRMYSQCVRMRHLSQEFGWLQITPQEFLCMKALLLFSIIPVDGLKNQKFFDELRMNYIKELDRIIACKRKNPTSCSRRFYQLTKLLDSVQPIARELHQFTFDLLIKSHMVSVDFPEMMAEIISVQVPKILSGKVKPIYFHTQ
# Estrogen receptor beta (Homo sapiens), sequence (Q92731 whole entry, looked up): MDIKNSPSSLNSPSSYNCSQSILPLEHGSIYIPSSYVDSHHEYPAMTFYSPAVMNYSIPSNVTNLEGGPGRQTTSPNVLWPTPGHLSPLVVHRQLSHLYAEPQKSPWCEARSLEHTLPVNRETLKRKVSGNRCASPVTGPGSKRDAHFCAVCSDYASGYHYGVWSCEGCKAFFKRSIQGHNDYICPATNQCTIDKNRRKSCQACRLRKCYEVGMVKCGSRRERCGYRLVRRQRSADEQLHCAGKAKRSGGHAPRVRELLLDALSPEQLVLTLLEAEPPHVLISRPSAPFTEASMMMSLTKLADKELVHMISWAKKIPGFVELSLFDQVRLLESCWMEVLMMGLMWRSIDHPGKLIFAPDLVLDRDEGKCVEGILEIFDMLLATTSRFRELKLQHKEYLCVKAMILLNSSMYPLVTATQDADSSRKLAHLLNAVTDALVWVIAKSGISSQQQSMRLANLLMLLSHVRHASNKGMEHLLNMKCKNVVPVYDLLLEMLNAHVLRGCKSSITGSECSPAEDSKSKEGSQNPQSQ
# Thyrotropin receptor (Homo sapiens), sequence (P16473 whole entry, looked up): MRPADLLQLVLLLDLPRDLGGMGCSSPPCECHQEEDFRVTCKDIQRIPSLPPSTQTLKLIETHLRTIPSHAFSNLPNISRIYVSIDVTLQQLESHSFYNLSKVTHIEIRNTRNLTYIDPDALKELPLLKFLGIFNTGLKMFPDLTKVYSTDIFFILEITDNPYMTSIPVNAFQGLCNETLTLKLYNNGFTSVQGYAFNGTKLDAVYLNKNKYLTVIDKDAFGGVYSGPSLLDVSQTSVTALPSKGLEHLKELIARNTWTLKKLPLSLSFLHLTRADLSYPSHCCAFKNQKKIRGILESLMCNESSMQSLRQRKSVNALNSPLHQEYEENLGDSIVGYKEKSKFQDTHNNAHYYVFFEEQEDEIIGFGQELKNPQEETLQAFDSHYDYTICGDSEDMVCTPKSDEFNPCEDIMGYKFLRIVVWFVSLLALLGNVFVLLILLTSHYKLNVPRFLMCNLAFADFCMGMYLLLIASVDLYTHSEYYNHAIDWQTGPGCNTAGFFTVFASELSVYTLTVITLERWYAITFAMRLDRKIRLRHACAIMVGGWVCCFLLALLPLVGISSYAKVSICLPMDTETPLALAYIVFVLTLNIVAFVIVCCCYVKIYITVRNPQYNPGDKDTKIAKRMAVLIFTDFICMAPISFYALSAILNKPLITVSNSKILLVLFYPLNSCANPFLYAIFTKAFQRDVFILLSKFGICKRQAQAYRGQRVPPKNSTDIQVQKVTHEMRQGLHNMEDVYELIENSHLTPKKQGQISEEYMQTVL
# Estrogen receptor (Homo sapiens), sequence (P03372 whole entry, looked up): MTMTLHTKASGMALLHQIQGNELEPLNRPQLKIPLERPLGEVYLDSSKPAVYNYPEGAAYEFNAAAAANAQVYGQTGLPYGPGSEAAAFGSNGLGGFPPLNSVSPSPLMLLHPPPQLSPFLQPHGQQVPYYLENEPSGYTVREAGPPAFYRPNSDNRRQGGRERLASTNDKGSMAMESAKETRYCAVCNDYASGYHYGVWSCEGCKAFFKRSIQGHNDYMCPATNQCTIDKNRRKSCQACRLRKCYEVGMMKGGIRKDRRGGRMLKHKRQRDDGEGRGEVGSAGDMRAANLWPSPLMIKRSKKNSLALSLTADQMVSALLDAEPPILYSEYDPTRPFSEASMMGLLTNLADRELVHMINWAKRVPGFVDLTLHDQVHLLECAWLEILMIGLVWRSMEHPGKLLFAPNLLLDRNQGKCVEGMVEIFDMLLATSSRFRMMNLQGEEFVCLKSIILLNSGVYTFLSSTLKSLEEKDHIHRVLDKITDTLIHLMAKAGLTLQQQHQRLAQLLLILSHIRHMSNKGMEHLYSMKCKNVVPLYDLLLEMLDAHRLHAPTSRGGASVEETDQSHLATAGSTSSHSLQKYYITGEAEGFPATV
# Progesterone receptor (Homo sapiens), sequence (P06401 whole entry, looked up): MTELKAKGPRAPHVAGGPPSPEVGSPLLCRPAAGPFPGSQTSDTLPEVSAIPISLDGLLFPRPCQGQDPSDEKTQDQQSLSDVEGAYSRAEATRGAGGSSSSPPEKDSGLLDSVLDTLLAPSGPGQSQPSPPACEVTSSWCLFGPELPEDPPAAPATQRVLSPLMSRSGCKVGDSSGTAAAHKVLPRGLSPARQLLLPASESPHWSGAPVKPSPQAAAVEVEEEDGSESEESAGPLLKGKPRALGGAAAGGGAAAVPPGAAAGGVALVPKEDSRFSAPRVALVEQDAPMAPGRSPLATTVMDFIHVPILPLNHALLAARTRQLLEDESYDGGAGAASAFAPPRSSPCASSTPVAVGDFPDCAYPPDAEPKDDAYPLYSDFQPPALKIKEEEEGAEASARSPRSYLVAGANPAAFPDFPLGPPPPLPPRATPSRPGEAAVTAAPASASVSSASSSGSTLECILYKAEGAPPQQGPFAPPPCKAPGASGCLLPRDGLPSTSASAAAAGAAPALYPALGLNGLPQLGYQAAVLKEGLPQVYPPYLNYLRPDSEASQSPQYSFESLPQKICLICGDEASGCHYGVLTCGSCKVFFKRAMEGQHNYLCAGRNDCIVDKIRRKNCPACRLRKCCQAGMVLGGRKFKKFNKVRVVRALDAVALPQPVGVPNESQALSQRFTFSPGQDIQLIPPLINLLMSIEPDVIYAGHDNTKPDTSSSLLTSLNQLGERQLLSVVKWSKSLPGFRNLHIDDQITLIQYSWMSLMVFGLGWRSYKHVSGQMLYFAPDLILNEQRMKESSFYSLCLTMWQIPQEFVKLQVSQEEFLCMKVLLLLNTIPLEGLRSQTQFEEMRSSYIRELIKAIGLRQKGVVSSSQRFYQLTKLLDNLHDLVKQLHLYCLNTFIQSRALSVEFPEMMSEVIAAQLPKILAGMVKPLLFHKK
Compound,Potency [1],Potency [2],Potency [3],Potency [4],Potency [5],Potency [6],Potency [7],Potency [8],Potency [9],Potency [10],Potency [11],Potency [12],outcome [13],Potency [14],outcome [15],Potency [16],Potency [17],Potency [18],Potency [19],Potency [20]
O=C1c2c(O)ccc([N+](=O)[O-])c2C(=O)c2c([N+](=O)[O-])ccc(O)c21,inactive,27.1 µM (active),15.2 µM (active),17.1 µM (active),inactive,inactive,24.1 µM (active),48.5 µM (active),48.5 µM (active),inactive,13.6 µM (active),,,,,,,,,
CCOC(=O)CC(C)O (stereo not drawn),inactive,inactive,inactive,inactive,,inactive,inactive,inactive,inactive,inactive,inactive,inactive,inactive,inactive,inactive,inactive,,,,
CCCCN(CCCC)CCC(O)c1cc2c(Cl)cc(Cl)cc2c2cc(C(F)(F)F)ccc12 (stereo not drawn),inactive,,7.5 µM (active),,inactive,inactive,inactive,inactive,inactive,inactive,26.6 µM (active),,inactive,inactive,inactive,inactive,inactive,,,
CCN(CC)CCCN(c1ccccc1)C1Cc2ccccc2C1,inactive,29.8 µM (active),11.9 µM (active),,inactive,inactive,,inactive,inactive,inactive,23.7 µM (active),,inactive,inactive,inactive,inactive,,,,
CN1CN(C)CN(C)C1,inactive,inactive,inactive,inactive,,inactive,inactive,inactive,inactive,inactive,inactive,,inactive,inactive,inactive,inactive,inactive,inactive,inactive,
CCCCCCCCCCCCCOP(=O)(O)O,inactive,inactive,,inactive,inactive,inactive,,inactive,inactive,inactive,inactive,,inactive,,,,inactive,inactive,inactive,
O=C1C=CC(=O)N1c1ccccc1,inactive,61.1 µM (active),27.3 µM (active),48.6 µM (active),inactive,,,,,inactive,,,,,,,,inactive,inactive,
CCN=C1C=CC(=C(c2ccc(N(CC)CC)cc2)c2ccc(N(CC)CC)cc2)c2ccccc21,inactive,,27.1 µM (active),21.6 µM (active),inactive,,,,,,0.682 µM (active),,,9.63 µM (active),,,,,inactive,
Cc1cccc(C)c1NC(=O)CN1CCN(CCCC(c2ccc(F)cc2)c2ccc(F)cc2)CC1,inactive,,26.6 µM (active),26.6 µM (active),,,,inactive,,inactive,23.7 µM (active),,inactive,,,,,inactive,inactive,
OCCCS,,inactive,inactive,inactive,inactive,inactive,inactive,inactive,inactive,inactive,,inactive,inactive,inactive,inactive,inactive,inactive,,,inactive
C=CC(=O)OCC(O)COc1ccccc1 (stereo not drawn),inactive,,,inactive,inactive,,,inactive,inactive,inactive,inactive,,,inactive,inactive,,inactive,inactive,inactive,inactive
CC1CCCCN1CCCOC(=O)c1ccc(OC2CCCCC2)cc1 (stereo not drawn),inactive,26.6 µM (active),,inactive,inactive,inactive,,inactive,inactive,inactive,inactive,inactive,inactive,,inactive,,,inactive,inactive,
Nc1ncnc2c1ncn2[C@@H]1O[C@H](COP(=O)(O)O)[C@@H](O)[C@H]1O,inactive,inactive,26.6 µM (active),inactive,,inactive,,inactive,inactive,inactive,inactive,,inactive,,inactive,inactive,inactive,inactive,inactive,
COc1ccc2sc(C(=O)Nc3nnn[nH]3)c(OC(C)C)c2c1,inactive,,6.83 µM (active),,inactive,inactive,,inactive,inactive,,24.2 µM (active),,inactive,,inactive,54.3 µM (active),,,,
O[C@@H](c1cc(C(F)(F)F)nc2c(C(F)(F)F)cccc12)[C@H]1CCCCN1,inactive,,21.1 µM (active),16.8 µM (active),inactive,,26.6 µM (active),,inactive,inactive,26.6 µM (active),,inactive,inactive,,23.7 µM (active),26.6 µM (active),inactive,,
